Test results published in the supplement of paper PMC10849652.
About 8,800 targets were measured; listed, in parts, are those with a hit and a random draw of the rest. About 0.5% of all pairs of compound and target were hits. Unmarked numbers belong to inactive results.

What was measured:
Assay in all cases: log2 fold change, soluble protein after heating vs DMSO (PISA); higher = thermal stabilisation; K562 lysate, 10 uM; active = over 0.2 and 3.5 SD of the protein, either way, in both replicates (recomputed)
erlotinib = compound: C#Cc1cccc(Nc2ncnc3cc(OCCOC)c(OCCOC)cc23)c1 [erlotinib]
Procedure, shortened: (§1)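 Dounce homogenisation of K562 pellets in PBS pH 7.4 with 1 mM MgCl2 produced a crude extract, used at 1 mg/mL protein. Exposure to 10 μM compound lasted 30 min, and aliquots were then heated for 3 min across 48°C-58°C, pooled and brought to 0.5% NP-40 at 4°C. The supernatant after 21,000xg for 90 min was quantified by TMTpro 16plex LC-MS/MS with channel sums equalised. Duplicate values are given as log-two fold change in thermal stability relative to solvent controls.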

[1] = compound: C/C(=N\NC(=O)C1=CC(=CC=C1)S(=O)(=O)N2CCOCC2)/C3=C(C=CC(=C3)Cl)O
Procedure, shortened: as §1

[2] = compound: C1=CC(=CC=C1C2=NC3=C(N2)C=C(C=C3)C(=O)N)OC4=CC=C(C=C4)Cl
Procedure, shortened: as §1

[3] = compound: C1=CC2=C(C=CC(=C2)/C=C\3/C(=O)NC(=NCC4=CC=CS4)S3)N=C1
Procedure, shortened: as §1

[4] = compound: C1=CC2=NC=CN=C2C=C1/C=C/3\C(=O)NC(=O)S3
Procedure, shortened: as §1

[5] = compound: C1=CC=C(C=C1)C2=NC(=C(N2)C3=CC=NC=C3)C4=CC(=C(C=C4)Cl)O
Procedure, shortened: as §1

[6] = compound: C1=CC=C2C(=C1)C3=NNC4=CC=CC(=C43)C2=O
Procedure, shortened: as §1

[7] = compound: C1CCN(C1)C(=O)NC2=CC=CC(=C2)NC3=NC=C(C(=N3)NCCC4=CN=CN4)Br
Procedure, shortened: as §1

[8] = compound: C1CN(CCC1(CC2=CC=C(C=C2)Cl)N)C3=NC=NC4=C3C=CN4
Procedure, shortened: as §1

IRAK-1-4 Inhibitor I = compound: C1COCCN1CCN2C3=CC=CC=C3N=C2NC(=O)C4=CC(=CC=C4)[N+](=O)[O-] [IRAK-1-4 Inhibitor I]
Procedure, shortened: as §1

Sequence of UniProt O43861 (O43861 whole entry, looked up): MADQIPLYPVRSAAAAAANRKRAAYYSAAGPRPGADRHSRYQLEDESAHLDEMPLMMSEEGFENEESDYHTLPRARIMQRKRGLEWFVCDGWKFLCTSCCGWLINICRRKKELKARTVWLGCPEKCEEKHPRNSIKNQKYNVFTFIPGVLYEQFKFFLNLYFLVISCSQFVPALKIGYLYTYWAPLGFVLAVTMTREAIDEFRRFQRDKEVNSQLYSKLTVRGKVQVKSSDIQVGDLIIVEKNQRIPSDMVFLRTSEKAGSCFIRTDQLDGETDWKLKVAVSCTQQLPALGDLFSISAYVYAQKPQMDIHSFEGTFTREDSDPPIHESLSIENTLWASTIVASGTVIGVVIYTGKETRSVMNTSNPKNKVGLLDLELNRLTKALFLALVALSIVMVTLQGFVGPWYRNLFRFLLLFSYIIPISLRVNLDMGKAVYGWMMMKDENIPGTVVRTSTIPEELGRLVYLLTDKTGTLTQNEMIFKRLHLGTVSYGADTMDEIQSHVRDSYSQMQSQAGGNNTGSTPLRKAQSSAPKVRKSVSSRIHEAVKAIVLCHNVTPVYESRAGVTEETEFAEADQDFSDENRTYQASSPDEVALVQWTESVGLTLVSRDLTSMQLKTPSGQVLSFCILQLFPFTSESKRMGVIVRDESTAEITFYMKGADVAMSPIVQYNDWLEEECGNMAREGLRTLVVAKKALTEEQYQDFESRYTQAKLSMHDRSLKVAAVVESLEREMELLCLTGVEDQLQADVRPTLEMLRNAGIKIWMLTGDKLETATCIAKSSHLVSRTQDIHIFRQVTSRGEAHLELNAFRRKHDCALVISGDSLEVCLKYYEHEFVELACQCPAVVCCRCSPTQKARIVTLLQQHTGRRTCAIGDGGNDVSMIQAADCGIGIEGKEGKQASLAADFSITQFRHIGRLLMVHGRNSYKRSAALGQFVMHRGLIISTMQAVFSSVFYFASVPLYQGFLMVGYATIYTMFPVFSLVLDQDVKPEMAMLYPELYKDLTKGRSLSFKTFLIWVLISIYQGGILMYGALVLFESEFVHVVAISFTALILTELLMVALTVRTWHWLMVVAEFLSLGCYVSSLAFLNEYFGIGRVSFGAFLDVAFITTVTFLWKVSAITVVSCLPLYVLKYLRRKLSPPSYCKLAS
Sequence of UniProt Q13825 (Q13825 whole entry, looked up): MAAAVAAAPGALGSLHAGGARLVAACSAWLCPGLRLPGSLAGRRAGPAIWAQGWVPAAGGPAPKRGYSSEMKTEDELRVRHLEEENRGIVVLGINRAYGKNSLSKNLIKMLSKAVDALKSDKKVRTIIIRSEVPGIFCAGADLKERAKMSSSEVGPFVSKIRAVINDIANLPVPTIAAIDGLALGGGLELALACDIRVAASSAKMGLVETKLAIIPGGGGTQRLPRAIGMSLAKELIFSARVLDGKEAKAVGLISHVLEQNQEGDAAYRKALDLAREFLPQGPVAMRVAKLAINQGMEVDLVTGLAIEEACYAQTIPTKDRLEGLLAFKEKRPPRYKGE
Sequence of UniProt Q9UEE9 (Q9UEE9 whole entry, looked up): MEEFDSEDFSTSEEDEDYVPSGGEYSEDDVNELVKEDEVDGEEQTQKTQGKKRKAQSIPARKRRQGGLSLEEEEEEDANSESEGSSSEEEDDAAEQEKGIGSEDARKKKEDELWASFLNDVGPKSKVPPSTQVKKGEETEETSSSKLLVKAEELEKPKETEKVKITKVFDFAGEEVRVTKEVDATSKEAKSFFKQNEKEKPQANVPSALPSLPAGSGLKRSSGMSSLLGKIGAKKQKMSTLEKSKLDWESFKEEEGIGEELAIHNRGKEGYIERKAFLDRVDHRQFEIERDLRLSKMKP
Sequence of UniProt Q9NSG2 (Q9NSG2 whole entry, looked up): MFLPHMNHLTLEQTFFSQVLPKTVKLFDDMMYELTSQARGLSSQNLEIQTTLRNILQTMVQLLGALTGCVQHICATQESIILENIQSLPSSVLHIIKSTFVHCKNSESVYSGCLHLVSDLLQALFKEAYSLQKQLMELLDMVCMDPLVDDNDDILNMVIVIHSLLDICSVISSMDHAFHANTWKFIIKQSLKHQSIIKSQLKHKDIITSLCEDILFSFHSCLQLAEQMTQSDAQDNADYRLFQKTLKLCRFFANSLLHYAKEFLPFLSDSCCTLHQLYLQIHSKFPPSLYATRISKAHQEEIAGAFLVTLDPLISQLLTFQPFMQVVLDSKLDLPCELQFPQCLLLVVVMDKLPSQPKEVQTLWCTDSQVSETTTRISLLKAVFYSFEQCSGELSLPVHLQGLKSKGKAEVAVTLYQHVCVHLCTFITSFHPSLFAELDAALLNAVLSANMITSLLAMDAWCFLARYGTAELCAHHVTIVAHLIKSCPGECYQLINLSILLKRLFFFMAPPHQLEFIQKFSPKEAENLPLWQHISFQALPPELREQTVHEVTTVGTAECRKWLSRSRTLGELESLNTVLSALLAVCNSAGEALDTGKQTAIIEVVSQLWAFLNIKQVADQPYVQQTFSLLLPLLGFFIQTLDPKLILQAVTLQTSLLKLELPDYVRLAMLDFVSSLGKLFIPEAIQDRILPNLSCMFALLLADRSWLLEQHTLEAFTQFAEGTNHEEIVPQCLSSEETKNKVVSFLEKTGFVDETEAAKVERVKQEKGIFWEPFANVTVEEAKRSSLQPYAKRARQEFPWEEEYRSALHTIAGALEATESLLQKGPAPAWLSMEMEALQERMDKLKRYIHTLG
Sequence of UniProt Q7Z3E2 (Q7Z3E2 whole entry, looked up): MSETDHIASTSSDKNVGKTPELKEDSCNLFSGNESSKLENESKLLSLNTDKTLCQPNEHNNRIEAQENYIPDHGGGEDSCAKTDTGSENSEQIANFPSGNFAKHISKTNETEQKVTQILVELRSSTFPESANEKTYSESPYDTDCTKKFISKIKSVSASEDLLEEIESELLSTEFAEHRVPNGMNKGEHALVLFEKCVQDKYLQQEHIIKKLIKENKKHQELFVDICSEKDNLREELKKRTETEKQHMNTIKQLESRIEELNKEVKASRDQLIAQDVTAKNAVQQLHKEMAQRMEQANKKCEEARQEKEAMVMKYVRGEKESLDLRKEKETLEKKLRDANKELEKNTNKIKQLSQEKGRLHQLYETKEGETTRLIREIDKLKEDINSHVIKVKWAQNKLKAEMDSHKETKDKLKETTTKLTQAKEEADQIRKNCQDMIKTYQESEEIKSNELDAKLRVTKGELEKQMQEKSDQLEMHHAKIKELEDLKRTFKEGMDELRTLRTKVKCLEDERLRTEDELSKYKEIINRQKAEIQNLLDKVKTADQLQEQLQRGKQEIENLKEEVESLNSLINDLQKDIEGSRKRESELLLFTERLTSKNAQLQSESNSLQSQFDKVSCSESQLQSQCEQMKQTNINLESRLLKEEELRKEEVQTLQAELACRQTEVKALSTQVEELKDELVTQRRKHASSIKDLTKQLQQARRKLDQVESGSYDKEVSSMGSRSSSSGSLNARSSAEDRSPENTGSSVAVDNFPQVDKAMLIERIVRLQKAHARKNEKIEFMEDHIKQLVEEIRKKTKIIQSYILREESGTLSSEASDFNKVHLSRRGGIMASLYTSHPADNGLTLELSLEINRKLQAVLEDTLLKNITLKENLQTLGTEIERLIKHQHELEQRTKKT
Sequence of UniProt P56945 (P56945 whole entry, looked up): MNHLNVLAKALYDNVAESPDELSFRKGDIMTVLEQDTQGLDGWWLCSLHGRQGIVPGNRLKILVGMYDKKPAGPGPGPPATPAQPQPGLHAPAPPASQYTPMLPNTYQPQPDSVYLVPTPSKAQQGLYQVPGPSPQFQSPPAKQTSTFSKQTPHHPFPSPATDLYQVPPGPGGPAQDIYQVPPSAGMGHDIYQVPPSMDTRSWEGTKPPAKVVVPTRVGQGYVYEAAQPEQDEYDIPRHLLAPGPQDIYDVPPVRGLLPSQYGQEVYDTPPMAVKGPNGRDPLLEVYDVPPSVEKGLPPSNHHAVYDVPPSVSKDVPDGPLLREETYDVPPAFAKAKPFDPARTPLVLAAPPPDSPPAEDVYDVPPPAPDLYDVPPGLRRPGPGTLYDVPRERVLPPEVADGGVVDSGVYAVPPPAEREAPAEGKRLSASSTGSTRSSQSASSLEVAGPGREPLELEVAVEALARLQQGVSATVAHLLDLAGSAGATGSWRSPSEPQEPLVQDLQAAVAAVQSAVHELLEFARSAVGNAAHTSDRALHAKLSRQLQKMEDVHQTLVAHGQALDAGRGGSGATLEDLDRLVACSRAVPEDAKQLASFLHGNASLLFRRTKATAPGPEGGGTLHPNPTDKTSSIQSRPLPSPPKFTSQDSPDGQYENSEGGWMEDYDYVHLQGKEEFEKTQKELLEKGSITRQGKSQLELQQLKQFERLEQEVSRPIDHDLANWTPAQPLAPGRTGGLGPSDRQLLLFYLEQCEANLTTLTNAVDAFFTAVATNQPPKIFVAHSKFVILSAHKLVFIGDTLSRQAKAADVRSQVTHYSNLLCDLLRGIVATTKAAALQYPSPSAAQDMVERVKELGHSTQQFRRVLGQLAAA
Sequence of UniProt Q00537 (Q00537 whole entry, looked up): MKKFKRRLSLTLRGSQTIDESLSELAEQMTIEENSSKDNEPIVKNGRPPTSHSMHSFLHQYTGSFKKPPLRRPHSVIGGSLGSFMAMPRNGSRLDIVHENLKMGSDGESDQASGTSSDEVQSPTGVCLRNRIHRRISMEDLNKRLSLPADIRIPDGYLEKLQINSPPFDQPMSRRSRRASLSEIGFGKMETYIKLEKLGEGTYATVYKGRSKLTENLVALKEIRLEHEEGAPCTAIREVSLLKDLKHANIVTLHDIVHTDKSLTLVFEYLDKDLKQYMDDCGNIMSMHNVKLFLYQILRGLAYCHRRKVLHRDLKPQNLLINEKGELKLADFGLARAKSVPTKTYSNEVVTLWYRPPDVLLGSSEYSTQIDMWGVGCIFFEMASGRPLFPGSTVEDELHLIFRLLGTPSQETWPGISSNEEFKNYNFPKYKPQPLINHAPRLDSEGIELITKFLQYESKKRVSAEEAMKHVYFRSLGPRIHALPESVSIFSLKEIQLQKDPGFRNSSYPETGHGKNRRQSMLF

Row | Target | log2 fold change (erlotinib) | log2 fold change [1] | log2 fold change [2] | log2 fold change [3] | log2 fold change [4] | log2 fold change [5] | log2 fold change [6] | log2 fold change [7] | log2 fold change [8] | log2 fold change (IRAK-1-4 Inhibitor I)
1 | CDS2 (UniProt O95674) | -0.023 | 0.004 | -0.087 | -0.008 | -0.011 | 0.079 | -0.027 | -0.056 | 0.01 | 0.214 (active)
2 | BCAR1 isoform 6 (UniProt P56945) | 0.005 | -0.043 | 0.052 | 0.048 | -0.019 | 0.019 | -0.063 | 0.041 | 0.021 | -0.017
3 | BTRC (UniProt Q9Y297) | 0.002 | 0.085 | -0.078 | 0.001 | 0 | -0.007 | 0.029 | -0.138 | -0.028 | 0.018
4 | CDK5RAP2 (UniProt Q96SN8) | 0.037 | 0.159 | -0.021 | -0.008 | -0.09 | -0.011 | -0.025 | -0.016 | 0.001 | -0.026
5 | CARD11 (UniProt Q9BXL7) | -0.03 | -0.051 | 0.016 | 0.061 | -0.168 | -0.048 | -0.022 | -0.042 | 0.013 | -0.01
6 | ATP9B (UniProt O43861) | 0.008 | -0.057 | 0.034 | 0.175 | -0.07 | 0.031 | 0.081 | 0.027 | -0.103 | -0.037
7 | CAMKK2 (UniProt Q96RR4) | -0.033 | -0.028 | -0.045 | -0.057 | -0.014 | 0.005 | 0.002 | 0.135 | 0.033 | -0.027
8 | CFDP1 (UniProt Q9UEE9) | -0.027 | -0.023 | 0.067 | -0.024 | -0.02 | -0.004 | 0.033 | -0.03 | 0.011 | -0.017
9 | CENPQ (UniProt Q7L2Z9) | -0.064 | -0.011 | 0.057 | 0.098 | 0.078 | 0.016 | 0.033 | -0.069 | 0.111 | -0.012
10 | ATP6V1B1 (UniProt P15313) | -0.044 | 0.014 | 0.027 | -0.036 | 0.013 | -0.02 | 0.006 | -0.033 | 0.001 | 0.019
11 | AURKA (UniProt O14965) | 0.111 | -0.028 | -0.033 | 0.008 | 0 | -0.039 | 0.359 | 0.483 | -0.004 | 0.129
12 | CDK17 isoform 2 (UniProt Q00537) | -0.156 | -0.007 | 0.173 | 0.099 | -0.114 | 0.005 | 0.046 | 0.124 | 0.068 | 0.055
13 | CASC4 (UniProt Q6P4E1) | -0.005 | 0.004 | -0.035 | 0.003 | -0.049 | -0.02 | -0.119 | -0.013 | 0.047 | -0.008
14 | ATM (UniProt Q13315) | 0.02 | -0.031 | -0.02 | -0.064 | -0.052 | -0.001 | 0.043 | -0.016 | -0.042 | 0.007
15 | BLOC1S6 (UniProt Q9UL45) | -0.008 | 0.007 | 0.029 | 0.027 | 0.001 | 0.002 | -0.004 | 0.093 | -0.01 | -0.031
16 | CALB2 (UniProt P22676) | 0.021 | 0.045 | -0.04 | -0.103 | -0.077 | 0.02 | 0.043 | 0.056 | 0.065 | 0.08

Row | Target | log2 fold change (erlotinib) | log2 fold change [1] | log2 fold change [2] | log2 fold change [3] | log2 fold change [4] | log2 fold change [5] | log2 fold change [6] | log2 fold change [7] | log2 fold change [8] | log2 fold change (IRAK-1-4 Inhibitor I)
17 | CCNYL1 (UniProt Q8N7R7) | 0.026 | -0.101 | 0.084 | 0.06 | -0.04 | -0.042 | -0.002 | -0.051 | 0.049 | 0.026
18 | AUH (UniProt Q13825) | 0.003 | -0.031 | 0.083 | -0.042 | 0.111 | 0.027 | -0.035 | 0.026 | -0.045 | -0.008
19 | CHCHD4 isoform 2 (UniProt Q8N4Q1) | -0.069 | -0.06 | -0.068 | -0.028 | -0.111 | -0.018 | -0.073 | -0.044 | 0.009 | 0.016
20 | C1orf112 (UniProt Q9NSG2) | -0.053 | 0.015 | 0.079 | -0.008 | -0.057 | 0.026 | 0 | -0.046 | 0.054 | -0.034
21 | CCDC32 isoform 2 (UniProt Q9BV29) | -0.021 | 0.031 | -0.027 | 0 | -0.014 | -0.003 | 0.007 | 0.048 | 0.049 | 0.057
22 | CCNB1 (UniProt P14635) | -0.013 | 0.008 | 0.032 | -0.019 | 0.01 | 0.001 | -0.11 | -0.034 | 0.026 | 0.01
23 | CDAN1 (UniProt Q8IWY9) | 0.006 | -0.01 | 0.048 | -0.025 | -0.012 | -0.04 | -0.063 | -0.001 | 0 | 0.003
24 | CCT6A (UniProt P40227) | -0.016 | -0.043 | 0.002 | 0.001 | -0.008 | 0.001 | 0.019 | 0.008 | -0.022 | -0.023
25 | BUD23 isoform 3 (UniProt O43709) | 0.074 | -0.046 | 0.009 | -0.008 | -0.097 | -0.02 | -0.01 | -0.026 | -0.033 | -0.017
26 | CHD1L (UniProt Q86WJ1) | -0.017 | 0.007 | -0.028 | 0.036 | 0.031 | -0.014 | -0.054 | -0.012 | 0.013 | 0.003
27 | CASP9 (UniProt P55211) | -0.007 | 0.008 | 0.008 | 0.03 | 0.069 | -0.002 | -0.008 | 0.014 | 0.006 | 0.034
28 | CARHSP1 (UniProt Q9Y2V2) | 0.011 | 0.022 | -0.033 | -0.06 | 0.006 | -0.026 | 0.027 | 0.01 | 0.011 | 0.024
29 | CBR1 (UniProt P16152) | 0.011 | 0.025 | -0.001 | 0.003 | 0.016 | 0.047 | -0.001 | -0.008 | -0.006 | -0.033
30 | BRD4 (UniProt O60885) | -0.001 | -0.011 | 0.059 | 0.013 | -0.007 | 0.05 | -0.061 | -0.016 | 0.032 | 0.028
31 | CCDC186 (UniProt Q7Z3E2) | -0.018 | 0.026 | 0.01 | 0.007 | -0.03 | -0.009 | -0.027 | -0.039 | 0.007 | 0.016
